From PubChem BioAssay
Hits are enriched below; roughly 5.4% of the tested compounds scored in any of these assays.
HSF-1 act – increases HSF-1 driven luciferase reporter signal; NIH3T3-HGL HSF-1 luciferase reporter, MG132, 8 h; 100% = twice DMSO control signal; activation, % at 9 µM; hit rate 1.7% among 300,000; AID 504408;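 active = mean replicate activation of at least 50% with a set share of replicates each reaching 50%; inconclusive = only one of those two conditions met; inactive = mean below 50% and too few replicates reaching it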;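 also: 0% = median of the neutral control wells and 100% = twice that signal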
GAA850 FXN act – increases GAA850 frataxin promoter reporter activity. activation, % at 6 µM. hit rate 0.56% among 360,000. HEK293 lucGAA850 FXN promoter luciferase reporter, 24 h; percent of 10 µM SAHA response;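 active = activation above the average of all compounds screened plus 3 SD, cutoff fixed separately per campaign, cut at about 7.5% in these data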;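 also: 0% = DMSO wells and 100% = 10 µM SAHA wells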
AHR activator – activators of human aryl hydrocarbon receptor | P35869 | AHR-responsive luciferase reporter cells, luminescence | activation, % at 5 µM | hit rate 2.5% among 320,000; in the data active = activation above about 47%;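 also: 0% = vehicle wells and 100% = reference agonist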
NR0B1 inh – inhibits human nuclear receptor DAX1 | HEK293 Gal4-DAX1 luciferase reporter, luminescence | inhibition, % at 6.75 µM | hit rate 0.99% among 340,000 | AID 504766;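 active = inhibition above the mean over all tested compounds plus 3 SD, cut at about 4.2% in these data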;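 also: 0% = DAX1-transfected cells with DMSO and 100% = empty-vector control cells with DMSO; inhibition shows as a rise in luminescence from relieved DAX1 repression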
Target sequence (P51843 207-470 limits assumed): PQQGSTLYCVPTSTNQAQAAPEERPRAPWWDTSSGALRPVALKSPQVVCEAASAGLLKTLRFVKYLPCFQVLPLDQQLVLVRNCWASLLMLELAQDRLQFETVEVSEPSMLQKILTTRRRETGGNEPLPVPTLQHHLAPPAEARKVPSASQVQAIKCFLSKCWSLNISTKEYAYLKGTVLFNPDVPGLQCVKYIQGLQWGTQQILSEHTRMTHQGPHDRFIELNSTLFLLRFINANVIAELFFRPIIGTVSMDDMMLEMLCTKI
HSF1 inhib – HSF1 inhibition; NIH3T3-HGL HSE-luciferase, MG132-induced, luminescence 8 h; active compounds read low; activity change, negative = inhibition, % at 7.5 µM (by protocol); hit rate 0.77% among 300,000; AID 2098;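 active = more than half of replicate wells show activity change below -50%, luminescence cut by over half; inconclusive = some wells, but at most half, below -50%; inactive = no replicate well below -50%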;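 also: luciferase reports HSF-1 transcriptional activity via heat shock element; 0% = median of DMSO wells and -100% = zero luminescence signal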
* = called active by the depositor; u = inconclusive; x = not tested or not shown.

SMILES	HSF-1 act	GAA850 FXN act	AHR activator	NR0B1 inh	HSF1 inhib
O=C(N/N=C/c1cc(Br)cc(Cl)c1O)c1ccc2c(c1)OCO2	-1	-1	13	3	3
Cc1cc(C)c(S(=O)(=O)Nc2nnc(CC(C)C)s2)c(C)c1	2	-1	1	4.4*	0
O=Cc1ccc(N2CCCC2)c([N+](=O)[O-])c1	19	0	1	0	3
C[C@H](CO)N1C[C@H](C)[C@@H](CN(C)Cc2ccccc2)Oc2ccc(NC(=O)Cn3cnnn3)cc2C1=O	x	-1	-1	0	x
O=C(NNC(=S)Nc1ccccc1)C1CC1	5	1	1	1	-5
O=C(N/N=C/c1ccc2c(c1)OCCO2)c1ccncc1	-1	1	8	3	1
O=C(Nc1ccccc1)c1nc2ccccc2s1	59*	3	33	4	24
COC(=O)c1cc(S(=O)(=O)NCCc2ccccc2)c[nH]1	-84	-1	4	0	-81*
O=C(c1cnn(-c2ccccc2)c1)c1ccc2ccccc2c1O	58*	6	5	2	36
CC1=NN(C(N)=S)C(=O)C1N=Nc1ccc([N+](=O)[O-])cc1 (centres undefined)	21	2	0	1	26
O=[N+]([O-])c1cccc(-c2cn(-c3ccccc3)c(=S)[nH]2)c1	74*	3	74*	0	33
N/C(=N/OC(=O)c1cccc([N+](=O)[O-])c1)c1cccc([N+](=O)[O-])c1	16	-2	3	-1	6
Cc1ccc(/C=N/N2CCN(Cc3ccccc3)CC2)o1	4	2	-3	0	-1
CSc1ccccc1NC(=O)C1=CC(c2ccc(C)cc2)=NS(=O)(=O)N1C	-65	-1	12	-1	-56*
CCOC(=O)CN1C(=O)S/C(=C/c2ccc(O)c([N+](=O)[O-])c2)C1=O	12	2	-1	5.9*	-2
Oc1ccc(/C=N/Nc2ccccc2)cc1	-16	0	9	0	2
O=C(Nc1ccc(F)cc1)c1cccc(C(=O)Nc2ccc(F)cc2)c1	-8	-1	51*	0	6
COc1ccc(/C(C)=N/Nc2nc3ccccc3nc2C)cc1OC	-25	4	77*	5.1*	-7
CCCN1CNC(=S)N(c2ccccc2OC)C1	2	0	-1	0	1
c1ccc2c(N3CCOCC3)nc(N3CCOCC3)nc2c1	5	3	2	-1	-8
Cc1c(OCC(=O)N[C@@H](Cc2ccccc2)C(=O)O)ccc2c1oc(=O)c1ccccc12	-4	-1	0	4.5*	-1
CCCOc1ccc(N2CC(C(=O)NC(C)C)CC2=O)cc1 (centres undefined)	-69	-1	12	-1	-60*
CCOc1ccccc1NC(=O)c1nc(S(=O)(=O)Cc2cccc(C)c2)ncc1Cl	-39	3	37	-1	u
CCOC(=O)CSC1=C(C#N)C(c2ccccc2OCC)C(C(=O)OCC)C(=O)N1 (centres undefined)	14	-1	1	1	9
COc1ccccc1NC(=O)Cn1ncc2c1-c1ccccc1OC2	2	-1	59*	0	1
SMILES	HSF-1 act	GAA850 FXN act	AHR activator	NR0B1 inh	HSF1 inhib
CC(C)Cn1c2c(c(=O)[nH]c1=O)C(NS(=O)(=O)c1ccc(Cl)cc1)(C(F)(F)F)C(=O)N2 (centres undefined)	5	4	1	4.3*	0
Cc1ccc(S(=O)(=O)Nc2cccc3cccnc23)cc1	81*	-16	3	-3	62
CCc1cc2c(SCC#N)ncnc2s1	80*	1	0	3	19
Nn1cnnc1N/N=C/c1cc(Br)cc(Br)c1O	28	1	24	-1	34
CCCCCNC(=O)C1CCC(Cn2c(=S)[nH]c3ccccc3c2=O)CC1 (centres undefined)	85*	1	1	0	28
Cc1[nH]n(-c2ccccc2)c(=O)c1N=Nc1ccc(F)cc1	-7	1	65*	3	-3
Cc1ccc2nc(N3CCOCC3)c(C=O)cc2c1	45	2	8	8.2*	14
O=C(NCc1cccnc1)c1ccc(-c2cc(Cl)ccc2Cl)o1	4	-1	76*	1	-2
O=C(c1ccc([N+](=O)[O-])c(CS(=O)(=O)c2ccc(Cl)cc2)c1)N1CCCC1	-2	1	-3	0	-1
Oc1c(C=Nc2ccccc2Cl)[nH]c2ccccc12	-46	3	57*	2	-33
CC1=C(C(=O)Nc2ccccc2C)C(c2cccs2)NC(=S)N1 (centres undefined)	-62	3	0	1	-51*
C=CCOC(=O)C1=C(C)Nc2nc3ccccc3n2C1c1ccncc1 (centres undefined)	62*	0	20	1	46
COc1ccccc1N1CCN(C(=O)NCc2cccc(C(F)(F)F)c2)CC1	2	2	1	-1	-4
O=C(CCCCCCCCN1C(=O)c2ccccc2C1=O)N1CCOCC1	11	1	-1	x	-6
O=C(Nc1ccc(Cl)cn1)c1cccc2c(Br)cccc12	38	-1	74*	-1	29
COc1ccc(CNC(=O)N2CCN(c3ccccc3)CC2)cc1	1	2	-1	0	-3
CCC[C@H]1CN(c2ccc(Br)cc2)C(=O)[C@@H]1CC(=O)NC	x	1	x	0	x
CCOC(=O)C(CC)n1cnc2c(nnn2-c2ccccc2)c1=O (centres undefined)	8	-1	2	0	-1
CCc1ccc2oc(C(=O)Nc3cccnc3)c(C)c2c1	48	4	-6	5.1*	21
Cc1nn(Cc2noc(C(=O)NCc3ccccn3)n2)c(C)c1Br	-4	0	0	0	-4
O=C(O)CSc1nnc(-c2cccc(S(=O)(=O)N3CCOCC3)c2)n1-c1cccc(Cl)c1	-13	0	0	2	-7
COc1ccc(NC(=O)N(Cc2ccc3c(c2)OCO3)C2CC(=O)N(c3ccc(OC)cc3)C2=O)cc1 (centres undefined)	-17	-4	-3	-1	-1
Cc1c(NS(=O)(=O)c2cc(C(=O)NCc3cccc(Cl)c3)ccc2Cl)c(=O)n(-c2ccccc2)n1C	x	-1	x	0	x
COc1ccc(CNC(=O)c2csc(Cc3ccccc3)n2)cc1	18	0	3	1	7
CC(=O)c1cccc(-n2nnnc2SCC(=O)Nc2cc(C)on2)c1	4	-3	13	0	-2
SMILES	HSF-1 act	GAA850 FXN act	AHR activator	NR0B1 inh	HSF1 inhib
COCC(=O)Nc1ccc2c(c1)[C@@H]1C[C@H](CC(=O)OC)O[C@H](CO)[C@@H]1O2	x	-1	x	4.6*	x
CCCCCCCn1c(C)nnc1-c1cnn(C)c1N	-3	0	70*	0	11
COc1cc(CC(=O)N(c2ccccc2)c2nc(C)cs2)cc(OC)c1OC	62*	0	2	0	23
O=C(N/N=C/c1ccc2c(c1)OCO2)c1ccc2c(c1)OCCO2	-60	1	47	1	-55*
COc1ccc(C)cc1S(=O)(=O)Nc1cc(Cl)ccc1Cl	7	-1	23	-1	0
C[C@@H]1CN([C@H](C)CO)C(=O)c2c(c3ccccc3n2C)-c2ccccc2CO[C@@H]1CN(C)C(=O)Nc1ccc2c(c1)OCO2	x	-7	x	0	x
